# Screening data as filed in PubChem BioAssay.
# FLuc counter: qHTS profiling assay for firefly luciferase inhibitor/activator using purifed enzyme and Km concentrations of substrates (counterscreen for miR-21 project). Luciferin 4-monooxygenase (Photinus pyralis), P08659. purified FLuc, Km substrates, luminescence inhibition. Potency, µM (series often up to 57.5 µM), most hits filed as inhibitors. actives 6.9% (n = 360,000); also: nearly all actives have a fitted effect of over 55% in size
# Target sequence (P08659 whole entry, looked up): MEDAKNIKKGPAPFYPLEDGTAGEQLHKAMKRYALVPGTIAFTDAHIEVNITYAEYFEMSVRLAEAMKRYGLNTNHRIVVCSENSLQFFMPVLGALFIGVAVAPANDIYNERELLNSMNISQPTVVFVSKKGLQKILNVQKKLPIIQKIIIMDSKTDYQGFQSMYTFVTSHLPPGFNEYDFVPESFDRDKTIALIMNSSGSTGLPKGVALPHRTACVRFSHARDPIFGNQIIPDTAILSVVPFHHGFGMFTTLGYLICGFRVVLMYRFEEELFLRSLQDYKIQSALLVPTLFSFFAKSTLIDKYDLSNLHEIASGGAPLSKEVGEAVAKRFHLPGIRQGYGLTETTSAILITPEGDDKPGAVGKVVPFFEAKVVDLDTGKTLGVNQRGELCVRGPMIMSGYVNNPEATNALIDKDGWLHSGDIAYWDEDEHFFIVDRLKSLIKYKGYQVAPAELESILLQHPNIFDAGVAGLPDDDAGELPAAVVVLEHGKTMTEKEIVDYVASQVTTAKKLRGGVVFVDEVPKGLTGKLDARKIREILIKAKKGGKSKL
#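 Purified P. pyralis luciferase (10nM final) with 10uM D-luciferin and 10uM ATP (Km levels) in 50mM Tris acetate pH 7.5, 10mM Mg acetate, 0.01% Tween-20, 0.05% BSA; qHTS 6-point titration, ~60 µM downward; luminescence read.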
# NPC1 promoter act: qHTS Assay for NPC1 Promoter Activators; Huh7 NPC1 promoter luciferase reporter, 24 h; Potency, µM (series often up to 9.22 µM), most hits filed as activators; actives 2.4% (n = 320,000); also: nearly all actives have a fitted effect of over 60% in size
#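 Luminescence read-out of NPC1 promoter-driven luciferase in stably transfected Huh7 cells; compounds delivered in DMSO and left 24 h at 37C, 5% CO2, qHTS titration format.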
# SMN2 splice enh: qHTS Assay for Enhancers of SMN2 Splice Variant Expression | HEK293 SMN2-luciferase splicing reporter, luminescence, 30-36 h | Potency, µM (doses to about 46.1 µM), most hits filed as activators | actives 2.8% (n = 210,000) | AID 1458, 2008; also: nearly all actives have a fitted effect of over 55% in size
#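 HEK293 cells carry an SMN2 […]–luciferase reporter in which exon 7 inclusion puts luciferase in frame. Cells were plated 10-12 h before compound addition, then incubated 30-36 h at 37C. ONE-Glo luminescence was read; sodium butyrate at 4.5 mM final served as control.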
# ELG1 genotoxic: qHTS screen for small molecules that induce genotoxicity in human embryonic kidney (HEK293T) cells expressing luciferase-tagged ELG1; HEK293T ELG1-luciferase reporter, luminescence, 16 h; Potency, µM (top dose mostly 46 µM), most hits filed as activators; AID 504466, 2011; actives 1.3% (n = 330,000); also: nearly all actives have a fitted effect of over 60% in size
#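 Cells (2,000/well) expressing the ELG1-luciferase fusion are dosed by pin tool and kept 16 hr at 37 °C, 5% CO2. Signal comes from ONE-Glo luciferase reagent after 30 min at room temperature.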
# Rab9 promoter act: qHTS Assay for Rab9 Promoter Activators; Huh7 Rab9 promoter-luciferase reporter, luminescence, 24 h; Potency, µM (series often up to 9.22 µM), most hits filed as activators; actives 2.8% (n = 320,000); AID 485297, 2010; also: nearly all actives have a fitted effect of over 60% in size
#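 Luminescence from Amplite-detected luciferase (10 minutes, ambient) reports Rab9 promoter activation. Before that, stable Rab9-luciferase Huh7 cells (1500/well, reduced-serum OP-MEM I plus 10% FBS) were exposed to compound for 24 hours at 37C.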
# A number is an active result; 0 = inactive; ? = inconclusive; - = no result shown; [ ] = remark or other dose. Shown are actives, neighbours in structure and some others; about 7.5% of the full set was active somewhere. Calls follow the shape of the dose curve; as a rule, active = well fitted curve in the direction sought with a large enough effect; inconclusive = small, poorly fitted or top-dose-only effect, or another doubt; inactive = no such curve, though single readings can be large; an effect the other way counts as inactive or inconclusive.
SMILES,FLuc counter,NPC1 promoter act,SMN2 splice enh,ELG1 genotoxic,Rab9 promoter act
O=C(NC(=O)c1ccccc1)Nc1ccccc1,?,0.447µM,-,?,0.631µM
O=C(Nc1ccccc1)Nc1ccc(Br)c(Cl)c1,6.7µM,?,?,0,0
CC1CCN(c2ccc(-c3ccc(NC(=O)C(F)(F)F)cc3)nn2)CC1,?,0.13µM,-,0.73µM,0.5µM
COc1ccc(/C=C/C(=O)c2ccc3c4c(cccc24)CC3)cc1,15.1µM,0,-,0,0
Cc1ccc2sc(-c3ccc(NC(=O)CCN4C(=O)c5ccccc5C4=O)cc3)nc2c1,11µM,0.5µM,0.4µM,4.6µM,0.28µM
CC(=O)Nc1ccc(NC(=O)CSc2nnc(NC(=O)c3cccc(F)c3)s2)cc1,0.67µM,?,-,?,3.2µM
CCOc1ccc(Nc2nc(Cc3nnc(SCC(=O)O)o3)cs2)cc1,8.5µM,0,0,0,0
CC(=O)c1c(C)[nH]c(C(=O)Nc2cccc(S(=O)(=O)N(C)C)c2)c1C,0,0,11.2µM,?,?
O=C(Nc1cc(Cl)ccc1Cl)c1ccc(-c2ccccc2)cc1,0,0,0,0,0
Nc1[nH]c(N=NC(=O)c2ccccc2O)c2ccccc12,8.49µM,2.82µM,11.2µM,14.6µM,2µM
COc1ccc(C(=O)CSc2nnc(-c3ccc(C)cc3)o2)cc1,0,0,0,?,0
Cc1[nH]n(-c2ccccc2)c(=O)c1N=Nc1ccc(F)cc1,2.7µM,0,-,?,?
CCCc1cc2c(=O)c(-c3ccccn3)c(C)oc2cc1O,?,0,0,0,0
COc1ccc(CCN2C(=NC(=O)CCC(=O)O)SC3CS(=O)(=O)CC32)cc1OC (centres undefined),26.9µM,0,0,0,0
c1ccc(-c2nccnc2-c2ccccc2)cc1,0,0,-,0,0
Cc1ccc(-n2nc(-c3ccc(N)cc3)cc2N)cc1,19µM,?,11µM,?,?
CC(NC(=O)c1ccco1)C(=O)Nc1nccs1 (centres undefined),-,-,-,0,-
COc1ccc(CSc2nnnn2-c2ccccc2)cc1,0,0,0,0,0
Clc1cccc(-c2ccc(C3Nc4cccc5cccc(c45)N3)o2)c1,-,-,-,0,-
O=S(=O)(N/N=C/c1cn(Cc2ccccc2)c2ccccc12)c1ccccc1,?,0,0,0,0
O=C(c1cccc(NS(=O)(=O)c2ccc(F)c(F)c2)c1)N1CCN(Cc2ccccc2)CC1,0,0,0,0,0
Fc1cccc(F)c1/C=N/Nc1ccccn1,?,0,?,0,?
CC(OC(=O)C1CCCCC1)C(=O)Nc1cccc([N+](=O)[O-])c1 (centres undefined),0,0,-,0,0
CC(C)=CC(=O)Nc1ccc(Cl)cc1,11µM,1.6µM,14µM,?,1.4µM
CSc1cc(C)n(-c2ccccc2)c(=S)c1C(C)=O,0,0,0,0,0
SMILES,FLuc counter,NPC1 promoter act,SMN2 splice enh,ELG1 genotoxic,Rab9 promoter act
CC(C)c1ccc(-c2nnn(CCC(=O)O)n2)cc1,9.5µM,0,0,0,0
CC1=NN(c2ccc(C(=O)O)cc2)C(=O)/C1=C\c1ccc(OC(=O)c2cccs2)cc1,24µM,0,0,0,0
Fc1ccccc1/C=N/Nc1nc2ccccc2o1,3µM,2.8µM,-,?,2.2µM
Cc1nn(-c2ccccc2)c(OC(=O)C(C)C)c1Sc1ccc(Cl)cc1,13µM,-,0,-,-
Cc1cccc(-n2c(C)cc(/C=N\NC(=O)c3ccco3)c2C)c1,9.5µM,?,0,?,1.1µM
COc1ccc(C(=O)/C=C/c2cc(C(=O)O)cc3c2OCOC3)c(O)c1,1.7µM,0,-,0,0
Cc1nn(C)c(C(=O)Nc2ccc(S(=O)(=O)NC34CC5CC(CC(C5)C3)C4)cc2)c1Br,0,1.4µM,1µM,0,1.6µM
COc1ccc(C(=O)NC(Cc2c[nH]c3ccccc23)C(=O)O)cc1 (centres undefined),19µM,0,-,0,0
CCCC(C)NC(=O)COC(=O)c1cccc(NS(C)(=O)=O)c1 (centres undefined),0,0,-,0,0
CC(C)CCNC(=O)CSc1nc2ccccc2nc1Cc1ccccc1,0,-,-,-,-
CC(C)COC(=O)N1CCCC1C(=O)O (centres undefined),0,0,0,0,3.2µM
CC(=O)N1CCN(c2c(F)c(F)c(C(F)(F)F)c(F)c2F)CC1,0,0,0,0,0
O=C(c1ccc2nc(Cc3ccccc3F)oc2c1)N1CCCC1,9.5µM,2.8µM,-,10µM,1.3µM
O=c1oc2ccccc2cc1-c1csc(NN=C2CCCCC2)n1,13µM,?,?,0,?
COc1ccc(C(=O)Cc2cc3ccccc3oc2=O)cc1,12µM,3.5µM,-,?,?
CC(=O)c1cccc(NC(=O)c2cc(-c3ccco3)nc3ccccc23)c1,0,0,-,0,0
CCn1cc(-c2cc(C(=O)O)c3ccccc3n2)c(C)n1,9.53µM,0,0,0,0
COC(=O)[C@H](COC(C)(C)C)NC(=O)O[C@@H]1C(=O)c2ccc(OC)cc2O[C@H]1c1ccc2c(c1)OCO2,-,-,0,-,-
O=C(CCC(=O)c1cccs1)OCc1nc2ccccc2s1,?,0,0,0,0
CC(C)(C)c1ccc(C(=O)NC(=S)N2CCCC2)cc1,9.5µM,0,-,0,0[1.84 µM]
COc1ccc(CNC(=O)COC(=O)/C=C/c2cccc(Br)c2)cc1OC,0,0,0,0,0
CN(C)CCNC(=O)c1ccc(Cn2c(=O)c3cccn3c3cccnc32)cc1,0,-,-,-,-
Cc1ccccc1CN1CCN(C(C)C(=O)NNC(=O)c2ccc(F)cc2)CC1 (centres undefined),?,0,-,0,0
CCOc1ccc(C(=O)Nc2onc3c2CCCC3)cc1,0.301µM,-,2.82µM,-,-
COCc1cc(C)nc(N/N=C/c2ccc(Cl)c(Cl)c2)c1C#N,0,0,0,0,0
SMILES,FLuc counter,NPC1 promoter act,SMN2 splice enh,ELG1 genotoxic,Rab9 promoter act
CC(C)CC(C(=O)NCCc1ccccc1)N1Cc2ccccc2C1=O (centres undefined),0,-,-,-,-
O=C(N/N=C/c1ccncc1)c1sc2ccccc2c1Cl,?,0,-,0,0
O=NC1=C(c2c(O)[nH]c3ccccc23)CCCC1,0,0,0,0,0
C/C=C/c1ccc(OC)cc1,-,-,0,-,-
C=CCc1c(NCCO)nc(C)[nH]c1=O,0,0,-,0,0
O=C(Cn1nnc(-c2cccc(C(F)(F)F)c2)n1)N1CCOCC1,0,0,0,0,0
Nc1[nH]c(=O)[nH]c(=O)c1N=Nc1ccccc1Cl,?,0,-,0[9.26 µM],0
Cc1cc(C(=O)CN2C(=O)c3ccccc3S2(=O)=O)c(C)n1C(C)C,-,0,-,0,?
COc1cc2oc(-c3ccc(O)cc3)cc(=O)c2c(O)c1OC,19µM,0,-,?,0
O=C(OCC(=O)c1ccc[nH]1)c1ccccc1,17µM,0,0,?,?
CCOC(=O)c1c(C)[nH]c(C)c1S(=O)(=O)N1CCC(C(=O)NCc2ccc(F)cc2)CC1,0,-,-,-,-
COc1ccccc1Nc1ncc2c(n1)CCN(CC(C)C)C2,21µM,-,-,-,-
C/C(=N\NC(=O)c1ccccc1Cl)c1ccccn1,24µM,0,-,15µM,0
